From PubChem
Pf growth 96h: P. falciparum growth inhibition at 96 hour, primary screen for plastid delayed-death inhibitors | 320,000 compounds, 6.9% hits | Potency, µM (series often up to 28.7 µM), without a hit: top-dose activity change, negative = inhibition, hits mostly inhibitors | P. falciparum luciferase reporter growth, 96 h; further: on the % scale 0 is the no-effect control and ±100 the full control effect
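Delayed-death screen, second-generation endpoint: infected erythrocytes, 2% hematocrit, 0.05% parasitemia final; 96 hours at 37 C, 5% CO2; luciferase detection reagent; luminescence decrease equals reduced growth.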
SARS PLpro yeast: SARS-CoV PLP inhibition in yeast; 330,000 compounds, 0.19% hits; Potency, µM (titrated, usually from 32.9 µM), without a hit: top-dose activity, positive = growth rescue, most hits filed as activators; S. cerevisiae expressing SARS-CoV PLpro, growth rescue; calls by dose curve; further: 0% is about no effect; nearly all actives have a fitted effect of over 55% in size
Sm TGR inh: blocks Schistosoma mansoni thioredoxin glutathione reductase; Q962Y6; purified TGR, DTNB reduction, TNB absorbance 405 nm; Potency, µM (top dose mostly 114 µM), for the others: at the highest dose activity change, negative = inhibition, actives largely listed as inhibitors; 360,000 compounds, 3% hits; AID 485364; further: on the % scale 0 is the no-effect control and ±100 the full control effect; nearly all actives have a fitted effect of over 60% in size
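TGR 20 nM + NADPH 100 uM (dispensed conc.), cpd preinc 15 min RT; start with NADPH (500 uM addition) then DTNB (15 mM addition). Kinetic TNB absorbance, 405 nm filter. Four-parameter Hill fit across titration.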
Pf growth 48h: inhibits P. falciparum growth in the first generation, 48 h; P. falciparum luciferase growth in erythrocytes, 48 h; Potency, µM (titrated, usually from 28.7 µM), inactives show at the highest dose activity change, negative = inhibition, hits mostly inhibitors; 310,000 compounds, 5.9% hits; AID 504832; further: on the % scale 0 is the no-effect control and ±100 the full control effect
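Parasite viability was followed by luminescence of a genomically integrated firefly luciferase. Cultures held 0.1% parasitemia at 2% hematocrit (final), incubated under 5% CO2 at 37 C.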
The depositor's hits bear a star; u = inconclusive; x = no result shown; ! = not active in a repeat; [ ] = remark or other dose. An excerpt weighted towards active compounds, which were near 12% of everything screened. Unless noted, the call rests on the fitted dose curve; in most records, active means well fitted curve in the direction sought with a large enough effect; inconclusive means small, poorly fitted or top-dose-only effect, or another doubt; inactive means no such curve, though single readings can be large; an effect the other way counts as inactive or inconclusive. Potency means the concentration at half of the fitted maximal effect.

SMILES | Pf growth 96h | SARS PLpro yeast | Sm TGR inh | Pf growth 48h
O=C(Nc1cccnc1)c1ccc(-c2cc(Cl)ccc2Cl)o1 | 12.1% | -3.4% | x | u
CSc1ncc(C(=O)Nc2ccc(C(C)=O)cc2)c(C)n1 | 2.62µM* | 0.6% | -27.0% | u
CCOC(=O)CC1=NN(c2ccccc2)C(=O)/C1=C\c1ccc(N(C)C)cc1 | 5.86µM* | 19.0% | 4.2% | u
Oc1ccc(C2C(c3ccccc3)=NN=C(c3ccc(Cl)cc3)N2O)c(O)c1 (stereo not drawn) | 2.62µM* | 13.5% | u | u
N=c1c(C(=O)NCCc2ccccc2)cc2c(=O)n3ccccc3nc2n1CCCN1CCOCC1 | u | -1.7% | -5.6% | 2.08µM*
CCOC(=O)N1CCN(c2cc(NCCO)c([N+](=O)[O-])c3nonc23)CC1 | u | 2.8% | -4.1% | u
CCSc1oc(-c2ccco2)nc1S(=O)(=O)c1ccc(F)cc1 | x | -5.1% | 14.1µM* | u
O=C(NNC(=O)c1cc(Cl)ccc1[N+](=O)[O-])c1csc(N2CCOCC2)n1 | 62.5% | x | -7.9% | -17.1%
Cc1ccc2c(c1)N(C(=O)CCC(=O)NCc1ccccc1Cl)CC(C)O2 (stereo not drawn) | x | x | -9.1% | x
CCCN1CCC(=O)N([C@H](CSc2ccc(C)cc2)Cc2ccccc2)CC1 | 5.86µM* | 0.5% | u | 9.28µM*
O=C(NC12CC3CC(CC(C3)C1)C2)N1CCC(n2nnc3ccccc32)CC1 | 9.28µM* | 6.8% | -0.3% | u
O=C(CN1C(=O)COc2ccc(S(=O)(=O)N3CCOCC3)cc21)N1CCN(c2ccccc2F)CC1 | x | x | -0.7% | x
COc1cccc(-c2nn(-c3ccccc3)cc2C(=O)Nc2nccs2)c1 | u | -0.5% | 9.0% | 7.38µM*
COc1ccc(NC(=O)CN2C(=O)CC(c3ccc(C)c(C)c3)=Nc3ccccc32)cc1OC | x | x | 0.0% | x
Clc1ccc(OCc2nn3c(-c4ccco4)nnc3s2)cc1 | -23.2% | -16.5% | 31.6µM* | 14.7µM*
Cc1ccc(C(C(=O)NC2CCCC2)N(CCCO)C(=O)Cn2nnc(-c3ccc(C)o3)n2)cc1 (stereo not drawn) | u | 0.5% | -4.0% | -16.7%
CCCC[n+]1ccn(-c2nc3c([N+](=O)[O-])cccc3n2C)c1 | 2.08µM* | -7.4% | -26.6% | 13.1µM*
CC1(C)Cc2nc3nc(SCC(=O)NCCc4ccccc4)n(-c4ccccc4)c(=O)c3cc2CO1 | 4.15µM* | 7.5% | -11.8% | u
COc1ccc(OC)c(C(c2nnnn2C2CCCC2)N2CCc3ccccc3C2)c1 (stereo not drawn) | 23.8% | -28.3% | -28.5% | 2.94µM*
COc1ccc(C2=NOC(C(=O)Nc3ccc4c(c3)OCCO4)C2)cc1OC (stereo not drawn) | u | -0.5% | 31.6µM* | u
COc1cccc(-c2cn3c(n2)sc2cc(C(=O)NCCCc4ccccc4)ccc23)c1 | x | x | 1.2% | x
COc1ccc(N2CCN(C(=O)COC(=O)CCOc3ccc(C(C)(C)C)cc3)CC2)cc1 | 69.9% | 5.2% | -2.2% | 20.0%
COc1ccc(N(CC(=O)N2CCOCC2)S(C)(=O)=O)cc1OC | 13.1µM* | -2.7% | -22.1% | -4.5%
O=C(Cc1ccccc1)NN1C(=O)/C(=C/c2ccccc2C(=O)O)SC1=S | 11.7µM* | 2.3% | 4.6% | 36.8%
O=C1N=C(N2CCN(c3ccccc3)CC2)S/C1=C\c1cn[nH]c1-c1ccccc1 | 4.15µM* | -4.5% | -10.0% | u
SMILES | Pf growth 96h | SARS PLpro yeast | Sm TGR inh | Pf growth 48h
COc1cccc(/C=C2\SC(=S)N(CCCC(=O)N3CCCCC3CCO)C2=O)c1 (stereo not drawn) | 3.7µM* | -4.5% | -4.3% | u
COc1ccc(C2NC(=O)NC(C)=C2C(=O)OCc2ccc3c(c2)OCO3)cc1OC (stereo not drawn) | 483.5% | 2.6% | -22.8% | 4.65µM*
CCc1ccccc1NC(=O)CSc1nc2ccccc2nc1Cc1cccc(OC)c1 | x | x | -12.0% | x
O=C(CCS(=O)(=O)c1cc2c3c(c1)CCN3C(=O)CC2)NCc1ccc(F)cc1 | x | x | 7.2% | x
Cc1ccc(C)c2[nH]c(=O)c(CN(CCN3CCCC3)C(=O)Nc3ccc(F)cc3)cc12 | u | -0.4% | 0.0% | 4.15µM*
COc1cc(OC)cc(C(=O)Nc2ccn(C)n2)c1 | 9.7% | -4.0% | -13.0% | 19.7%
CCOC(=O)C1=C(C)N=C2SCCC(=O)N2[C@@H]1c1cccs1 | 6.1% | -0.6% | -0.3% | 10.4µM*
CCN(CC)C(=O)c1ccc2c(c1)C1C=CCC1C(C(=O)O)N2 (stereo not drawn) | 21.2% | -2.4% | 0.447µM* | 16.7%
Cc1cc(NN)nc(Cc2ccccc2)n1 | u | -2.9% | -7.1% | 1.4%[0.00184 µM]
CC(=O)C(=Nc1ccccc1Cl)NNc1ccc(Cl)cc1 | 4.65µM* | -114.9% | 39.8µM* | 11.7µM*
N#CC(C#N)=Cc1ccc(N2CCCC2)cc1 | -1.9% | -5.4% | -1.6% | 8.2%
CCOC(=O)c1ccc(NC(=O)C(CC)Sc2nnc3c4ccccc4n(C)c3n2)cc1 (stereo not drawn) | x | x | 3.7% | x
O=C1/C(=C/c2ccncc2)SC(=S)N1Nc1ccccc1 | 9.28µM* | -4.1% | 3.16µM* | 8.28µM*
COc1ccc(-c2csc(NC(=O)C3=COCCO3)n2)cc1OC | 38.0% | -0.8% | 3.1% | 40.0%
CN(C)S(=O)(=O)c1cccc(NC(=S)N/N=C/c2ccc(O)c(O)c2O)c1 | 10.4% | 11.3% | 10µM* | 4.2%
CCOC(=O)C(Oc1ccc2c(-c3ccccc3)cc(=O)oc2c1C)c1ccccc1 (stereo not drawn) | u | 2.4% | 0.3% | 11.7µM*
O=C(c1cc2ccccc2o1)N1CCN(S(=O)(=O)c2ccc(F)c(F)c2F)CC1 | 10.4µM* | 1.0% | -4.5% | 8.28µM*
COc1ccc([C@@H]2[C@@H]3C(=O)N(C(C)(C)C)C(=O)[C@@H]3[C@]3(CC(C)C)C(=O)N(c4ccccc4)C(=O)N23)cc1 | u | -5.4% | -10.7% | u
Cc1ccc(N(CC(=O)N2CCCC2)S(C)(=O)=O)cc1C | 7.38µM* | -1.6% | 0.7% | -17.2%
CCOc1cc(C2C3=C(CCCC3=O)Nc3ccc4ncccc4c32)ccc1O (stereo not drawn) | -2.1% | 0.3% | -18.6% | -10.2%
Cc1nnc(SCC(=O)NC2CC2)s1 | 13.1µM* | 0.8% | 5.7% | -1.0%
O=C(CN(Cc1ccccc1Cl)C(=O)c1ccc(CN2CCOCC2)o1)NCc1ccccc1 | 6.57µM* | -0.8% | -18.1% | -14.4%
Cc1ccc(C)c(CSC2=NC(C)(C)Nc3ccccc32)c1 | x | x | -6.5% | x
O=C(C1=NN[C@@H]2C(=O)N(c3cccc(F)c3)C(=O)[C@H]12)c1cnccn1 | 57.4% | -3.6% | 3.16µM* | 36.9%
COc1cc(/C=C/c2nc3ccccc3c(=O)n2-c2ccccc2O)ccc1O | 9.28µM* | -0.5% | -3.0% | 9.28µM*
O=C(NCc1ccc(-c2nc3ccccc3s2)cc1)c1ccco1 | -2.0% | -2.2% | -10.7% | u
COc1ccccc1CNC(=O)C1CCCN(S(=O)(=O)c2ccc3c(c2)oc(=O)n3C)C1 (stereo not drawn) | x | x | 2.1% | x
Cc1ccc2c(c1)-c1c(c(C(=O)N3CCN(c4cc(C)ccc4C)CC3)nn1C)CS2 | x | x | 9.0% | x
Cc1c(Cc2ccccc2)c(=O)oc2c(C)c(OCC(=O)Nc3ccc(C#N)cc3)ccc12 | 2.08µM* | 5.7% | -1.1% | u
CCn1c(/C=C/c2c[nH]c3ccccc23)nc2ccccc2c1=O | 40.2% | -0.6% | 13.3% | 66.2%
